# Compound activity as filed in PubChem BioAssay.
# DRD3 agonist – agonists of human D3 dopamine receptor; P35462; D3R DiscoveRx beta-arrestin cells, luminescence, 90 min; max activation, %; 0.58% of 410,000 active; AID 652048; in the data active = max activation above about 30%
#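 Cells at 1500/well, incubated overnight, then treated with pinned compounds (dopamine as control) for 90 min at 37 degrees C. DiscoveRx reagent added for 30 - 60 minutes at room temperature; luminescence read.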
# D1 agonist – activates the human D1 dopamine receptor; HEK293 T-REx D1 cells, calcium flux, agonist mode; AID 504660; activation, % at 2 µM; P21728; 1% of 360,000 active; in the data active = activation above about 30%
# Target sequence (P21728 whole entry, looked up): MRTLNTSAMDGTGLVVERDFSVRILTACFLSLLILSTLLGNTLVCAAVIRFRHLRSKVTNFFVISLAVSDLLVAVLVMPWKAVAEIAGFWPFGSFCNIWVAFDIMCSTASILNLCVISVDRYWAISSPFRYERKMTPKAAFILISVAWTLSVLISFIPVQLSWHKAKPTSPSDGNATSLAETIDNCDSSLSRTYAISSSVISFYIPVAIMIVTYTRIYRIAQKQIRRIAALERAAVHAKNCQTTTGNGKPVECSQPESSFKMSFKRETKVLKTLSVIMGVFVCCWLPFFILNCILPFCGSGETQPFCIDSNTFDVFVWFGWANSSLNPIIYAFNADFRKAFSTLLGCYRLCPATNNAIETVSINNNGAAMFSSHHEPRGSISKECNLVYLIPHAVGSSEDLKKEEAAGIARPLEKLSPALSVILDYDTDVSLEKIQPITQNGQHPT
#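 Agonism was scored from calcium flux recorded over 180 s (1 read/s) after pintool compound addition, following a 10-cycle baseline. Cells were inducible force-coupled HEK293 TREx D1, plated overnight at 30 C and loaded with no-wash calcium dye.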
# D3 antag – blocks the human D3 dopamine receptor; 2.5% of 360,000 active; max response, negative = inhibition, %; AID 652054; D3R cells, DiscoveRx beta-arrestin luminescence, antagonist mode; stronger effect = lower value; P35462; in the data active = max response below about -50%; inconclusive = no clear call, values can overlap the other calls
#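 Cells plated overnight at 1500 cells/well, then exposed to library compounds with dopamine controls for 90 minutes at 37 degrees C. DiscoveRx reagent added for 30–60 minutes at room temperature; luminescence read, quantitative HTS format.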
# D1 potentiator – human D1 dopamine receptor positive modulation; HEK293 TREx D1 cells, calcium flux, dopamine EC20 potentiation; potentiation, % at 10 µM; AID 504651; 0.036% of 360,000 active; in the data active = potentiation above about 30%
# D1 antag – human D1 dopamine receptor antagonism | 3.2% of 360,000 active | HEK293 TREx D1 cells, calcium flux, dopamine EC80; stronger effect = lower value | activity change, negative = inhibition, % at 10 µM | P21728; in the data active = activity change below about -30%
#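 Calcium flux readout: force-coupled, inducible Hek293 Trex D1 line, cells induced overnight at 30 C with tetracycline, dye-loaded 30–90 min at RT. Antagonism scored against EC80 dopamine challenge given 180 s after compound.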
# Hits are given with their value; - = inactive; ? = inconclusive; . = no result given; ! = repeats disagree. Sampled rows, rich in hits. Any-hit rate of the full collection: about 6%.
SMILES,DRD3 agonist,D1 agonist,D3 antag,D1 potentiator,D1 antag
Cn1c(=O)c2c(nc(SCc3cccnc3)n2Cc2ccccc2)n(C)c1=O,-,-,-,-,-41
c1ccc(N2CCN(Cc3ccc4c(c3)OCO4)CC2)nc1,47.3,.,?,.,.
COc1cccc(NC(=O)Cn2c(=O)n(-c3ccc(CC(=O)NCC4CCCO4)cc3)c(=O)c3ccccc32)c1 (stereo not drawn),-,-,.,-,-
CCN(CC)S(=O)(=O)c1ccc(O)c(C(=O)OCC(=O)N2CCCc3ccccc32)c1,-,.,-,.,.
CCNC(=S)N(Cc1ccc2c(c1)OCO2)C1CC(=O)N(c2ccc(F)cc2)C1=O (stereo not drawn),-,-,-,-,-59.6
CCOC(=O)C(=CNc1ccc(C)cc1C)C(=O)OCC,-,-,-,-,-
CC[C@H](C)/C=C(C)/C=C/C(=O)Cc1cc(O)c(C)c(O)c1C=O,-,-,-,-,-
N#Cc1ccc(NC(=S)/N=C(\N)c2ccccc2)cc1,-,.,-,.,.
O=C(N/N=C/c1ccc(OCc2ccccc2)cc1)c1ccncc1,-,-,-,-,-
CCCCCn1c(-c2ccc(OC)c(OC)c2)nc2ccccc21,-,57.2,.,-,-46.6
COc1ccc(C)cc1NC(=O)COC(=O)Cc1c[nH]c2ccccc12,-,.,-,.,.
Cc1ccc(NC(=S)NNC(=S)Nc2cccc(C(F)(F)F)c2)cc1,-,-,-,-,-
CN(C)C(CNc1ccc(S(C)(=O)=O)cc1[N+](=O)[O-])c1ccccc1 (stereo not drawn),-,-,-64,-,-
Cc1ccc2c(c1)-c1c(c(C(=O)N3CCN(c4cc(Cl)ccc4C)CC3)nn1C)CS2,-,-,.,-,-
O=C(CSc1nnc(-c2cccnc2)n1-c1ccccc1)Nc1ccc2c(c1)OCO2,-,-,-,-,-61
OCCn1c(-c2ccc(F)cc2)csc1=Nc1ccccc1,-,-,-,-,-31
O=C(NCc1ccc(Cl)cc1Cl)C1CC(=O)N(Cc2ccccc2)C1 (stereo not drawn),-,-,-,-,-31.3
O=C(NCCNC(=O)c1ccco1)c1ccc(F)cc1,-,-,-,-,-
Cc1noc(C)c1CSCC(=O)N1CCN(c2ccc(F)cc2)CC1,-,-,-,-,-32
COCc1cccc(-c2csc(C(C)(O)c3ccc(OC)cc3)n2)c1 (stereo not drawn),-,.,-,.,.
COCCn1c(=O)[nH]c2cc(C(=O)NCCCN3CCN(c4ccc(F)cc4)CC3)ccc2c1=O,-,-,?,-,-39
Cc1ccc(NC(=S)NNC(=O)c2cn(C)nc2C)cc1,-,-,-67,-,-
CC(=O)c1cccc(CN2CCN(C3CCCCC3)C(CCO)C2)c1 (stereo not drawn),-,-,-54,-,-
O=C(NC1CCCCC1)C(c1ccccc1)N(Cc1ccco1)C(=O)c1csnn1 (stereo not drawn),-,-,-,-,-
Cc1ccc(NS(=O)(=O)c2cc(C(=O)N(C)C)ccc2C)cc1C,-,-,-,-,-36.6
SMILES,DRD3 agonist,D1 agonist,D3 antag,D1 potentiator,D1 antag
COc1ccc(-c2nnc(SCC(=O)c3ccc(NC(C)=O)cc3)o2)cc1OC,-,-,.,-,-
CC(=O)Nc1ccc(S(=O)(=O)NC(C)C(=O)NCC(c2ccco2)N2CCCCC2)cc1 (stereo not drawn),-,-,-,-,-46
CC(NC(=O)c1ccc2c(c1)CCN2S(=O)(=O)c1ccccc1)c1ccccc1 (stereo not drawn),-,-,.,-,-
Cc1cc(OCC(=O)Nc2c(C(=O)c3ccccc3)oc3ccccc23)cc(C)c1Cl,-,-,.,-,-
Cc1cc(C(=O)N2CCN(c3ccc(F)cc3)CC2)c2c(C)nn(-c3cccc(Cl)c3C)c2n1,-,-,.,-,-
CC1=C(C(=O)Nc2ccc(Cl)cc2)C(c2cccs2)n2nc(SCc3cccc(C)c3)nc2N1 (stereo not drawn),-,-,.,-,-
Cn1cc(CNC(=O)C2CCC(=O)N(Cc3ccc(Cl)cc3)C2)cn1 (stereo not drawn),-,-,-,-,-
CCCCCCN1CCN(C2CN(Cc3ccccc3)S(=O)(=O)C2)CC1 (stereo not drawn),-,.,-94,.,.
COc1ccc(OC)c(CNC(=O)c2cc(-c3ccc(Cl)s3)nc3ccccc23)c1,-,-,.,-,-
COc1ccc(C(=O)C2CCCN(C/C=C/c3ccccc3OC)C2)c(OC)c1 (stereo not drawn),-,-,-72.1,-,-
O=C(NCc1cccnc1)/C(=C\c1ccc(-c2ccc(Br)cc2)o1)S(=O)(=O)c1ccccc1,-,-,-89,-,-
O=C(NCc1cccs1)C1CCN(C(=O)NCc2ccccc2)CC1,-,-,-,-,-84.4
Cc1ccc(-c2nnc(Nc3ccc(O)cc3)c3ccccc23)cc1S(=O)(=O)NC(C)(C)CO,-,-,.,-,-44
Cn1cc([N+](=O)[O-])c(C(=O)Nc2nc(-c3ccc(Cl)cc3)cs2)n1,-,-,-,-,-48
Cc1ccc(S(=O)(=O)c2nnn3c2nc(N2CCN(c4ccccc4F)CC2)c2ccccc23)cc1C,-,-,.,-,-
Cc1ccc(C(C)NC(=O)C23CC4CC(CC(C4)C2)C3)cc1 (stereo not drawn),-,-,-,-,-
CCOC(=O)C1CCN(C/C=C/c2ccccc2OC)CC1,-,-,-68,-,-
Cc1cccnc1N(C(=O)Nc1cccc(Cl)c1)C1=NCC(C)(C)S1,-,-,-,-,-31
Oc1c(C(c2ccc(Cl)cc2Cl)N2CCCC2)sc2nc(-c3ccco3)nn12 (stereo not drawn),-,-,.,-,.
Cc1cc(C)nc(NC(=O)Nc2ccc(F)cc2F)n1,-,-,-,-,-
CCOC(=O)[C@]12CCC=C1N(Cc1ccc3c(c1)OCO3)C(=O)[C@H](CC(=O)N1CCC(c3ccccc3)CC1)C2,-,.,-,.,.
CCC(=O)C1=C(c2cccc([N+](=O)[O-])c2)N(C(=O)CC)n2c(nnc2C2CCCCC2)S1,-,-,.,-,.
CCc1ccc(NC(=O)C(CC)n2nnc(C(=O)OC)c2C(=O)OC)cc1 (stereo not drawn),-,-,.,-,-
Cc1oc(-c2ccccc2F)nc1CN1CCC(C(=O)NC2CC2)CC1,-,-,-,-,-
Cc1[nH]nc(-c2cccnc2)c1N=NN(C)C,-,.,-90,.,.
COc1ccccc1N1CCN(C(=O)c2cc(-c3ccc(C)c(F)c3)on2)CC1,-,-,.,-,-81
N#Cc1c(NC(=O)CN2CCOCC2)oc(-c2ccccc2)c1-c1ccccc1,-,-,-59,-,-
Cc1cccc2cc(CN(CCCN(C)C)C(=S)NCCc3ccccc3)c(=O)[nH]c12,-,31,-,-,-
O=C(CSc1ccc2nnc(-c3ccncc3)n2n1)Nc1ccc2c(c1)OCCO2,-,-,-59,-,-
C[C@@H]1CCC2[C@@H](C)[C@@H](O)O[C@@H]3O[C@@]4(C)CC[C@@H]1[C@@]23OO4 (stereo partly drawn),-,.,.,.,.
